Test [1] can be described thus: qHTS assay for measurement of the activity of small molecule inhibitors on Zika virus induced Caspase-3 activity in human iPSC derived neural progenitor cells (hNPCs) (AID 1224857). Note: nearly all actives have a fitted effect of over 65% in size. Note: potency is the fitted concentration of half-maximal effect. As to conditions: hNPCs ZIKV-induced caspase-3/7, Caspase-Glo luminescence, 6 h; series mostly up to 45.7 µM. The method in brief:
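Caspase-3/7 induction by a 6-hour ZIKV infection was quantified with a luminescent Caspase-Glo 3/7 reagent incubated 30 minutes at room temperature. Compounds were preincubated with hNPCs for 1 hour; inhibition was calculated against uninfected and infected control wells.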
Background: Quantitative high-throughput screening tests each substance at several concentrations.

Test [2] can be described thus: qHTS assay for measurement of the activity of small molecule inhibitors on Zika virus induced Caspase-3 activity in human astrocytoma cells (AID 1224859). As to conditions: SNB-19 ZIKV-induced caspase-3/7, luminescence, 6 h; series mostly up to 45.7 µM. The method in brief:
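In SNB-19 cells plated at 250 cells/well and grown 16-20 h, compounds were applied 1 h before ZIKV (2 FFU/cell). Six hours later caspase-3/7 luminescence was recorded.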

Test [3] in a line: qHTS Screen of the MIPE 4.0 Collection Against Ewings Sarcoma (RDES) (AID 1259252). Note: nearly all actives have a fitted effect of over 35% in size. Note: potency is the fitted concentration of half-maximal effect. The settings on record: RD-ES Ewing sarcoma viability, CellTiter-Glo, 48 h; series mostly up to 45.8 µM. The method in brief:
(§1)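 After a 4 h attachment period in RPMI/5% FBS, cells were pin-dosed with test compounds; DMSO served as negative and 9.2 uM bortezomib (final) as positive control. Luminescent CellTiter-Glo signal at 48 h defined viability.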

Test [4] in a line: qHTS Screen of the MIPE 4.0 Collection Against Ewings Sarcoma (TC71) (AID 1259253). Note: nearly all actives have a fitted effect of over 40% in size. Note: potency is the fitted concentration of half-maximal effect. The settings on record: TC71 Ewing sarcoma viability, CellTiter-Glo, 48 h; series mostly up to 45.8 µM. The method in brief: as §1
Test [5] is described as follows: qHTS Screen of the MIPE 4.0 Collection Against Ewings Sarcoma (EW8) (AID 1259255). Note: nearly all actives have a fitted effect of over 35% in size. Note: potency is the fitted concentration of half-maximal effect. As to conditions: EW8 Ewing sarcoma viability, CellTiter-Glo, 48 h; series mostly up to 45.8 µM. The method in brief: as §1
Test [6] is described as follows: qHTS Screen of the MIPE 4.0 Collection Against Ewings Sarcoma (TC32) (AID 1259256). Note: nearly all actives have a fitted effect of over 45% in size. Note: potency is the fitted concentration of half-maximal effect. As to conditions: TC32 Ewing sarcoma viability, CellTiter-Glo, 48 h; series mostly up to 45.8 µM. The procedure, abridged: as §1
The nature of test [7]: Identifying Small Molecule Inhibitors of Pancreatic Cancer Stem Cells (SN12C, Adherent) (AID 1259358).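 Note: cell survival measured after 48 h of compound exposure.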 Note: potency is the fitted concentration of half-maximal effect. As to conditions: viability/growth inhibition; series mostly up to 46.1 µM. The method in brief:
(§2)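 Adherent (2D) versus sphere (3D) formats; spheres generated 14 d in SCM beforehand. Compound transferred by pin tool after 4 h, 48 h incubation, CellTiter-Glo endpoint.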

The nature of test [8]: Identifying Small Molecule Inhibitors of Pancreatic Cancer Stem Cells (A2780, Spheroid) (AID 1259357).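 Note: compound exposure lasted 48 h before the ATP luminescence read.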 Note: potency is the fitted concentration of half-maximal effect. As to conditions: Potency: A2780 spheroid viability; series mostly up to 46.1 µM. The procedure, abridged:
as §2

The nature of test [9]: Identifying Small Molecule Inhibitors of Pancreatic Cancer Stem Cells (Panc1, Spheroid) (AID 1259359).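 Note: potency is the fitted concentration of half-maximal effect; compound exposure lasted 48 h before reading.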 The settings on record: Panc1 spheroid cancer stem cell viability; series mostly up to 46.1 µM. The method in brief: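 Monolayer and spheroid cultures are compared. Spheroids form over 14 days in stem cell medium on hydrogel-coated low-attachment plates, then are exposed to compound for 48 h before CellTiter-Glo luminescence.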

Records with an inconclusive call do not appear. The source made the active and inactive calls. Calls come from the whole dose curve; as a rule, active = well fitted curve in the direction sought with a large enough effect; inconclusive = small, poorly fitted or top-dose-only effect, or another doubt; inactive = no such curve, though single readings can be large; an effect the other way counts as inactive or inconclusive.

Consider `Cc1ccc(-c2ncn(-c3ccc(Nc4nccc(-c5cccc(N6CCOCC6)c5)n4)cc3)n2)cn1`, for which the Potency result in test [1] and in [2] was “inactive” in each case. The Potency in test [3] is 0.0743 µM (active); in [4], 0.118 µM (active); in test [5] it was 0.0935 µM (active); in [6] it was 0.0526 µM (active); in test [7], 0.059 µM (active).

In the case of `NC(=O)Nc1cc(-c2cccc(F)c2)sc1C(=O)N[C@H]1CCCNC1`, the Potency entry in [1] and in [2] was “inactive” throughout. In addition, the Potency in [3] was 0.935 µM (active); in test [4], 0.0935 µM (active); in test [5], 0.166 µM (active); in test [6] it was 0.0833 µM (active); in test [8], 18.7 µM (active); in test [7] it was 8.33 µM (active).

`N#Cc1c(O)c2c(-c3ccc(-c4ccccc4O)cc3)csc2[nH]c1=O`: the Potency entry in test [1], in test [2] and in test [7] was “inactive” each time. The Potency in [3] was 14.8 µM (active); in test [4] it was 18.7 µM (active); in test [5], 20.9 µM (active); in test [6] it was 23.5 µM (active).

Take `Nc1ccc(C(=O)c2cc3c(ccc4ccccc43)[nH]2)cc1`: the Potency result in test [1], in [2] and in [7] was “inactive” each time. For the same molecule, the Potency in test [3] was 2.64 µM (active); in test [4], 3.32 µM (active); in test [5] it was 1.87 µM (active); in [6], 1.87 µM (active); in [8], 2.09 µM (active).

Regarding `Cc1ccc(C(=O)Nc2ccc(CN3CCN(C)CC3)c(C(F)(F)F)c2)cc1C#Cc1cnc2cccnn12`, the Potency entry in test [1] and in [2] was “inactive” throughout. Further, the Potency in [3] was 5.26 µM (active); in test [4] it was 4.69 µM (active); in test [5], 5.9 µM (active); in test [6], 5.9 µM (active); in [8] it was 14.8 µM (active); in test [7] it was 16.6 µM (active).

On to `CCCCc1nc2cc(C=CC(=O)NO)ccc2n1CCN(CC)CC`, for which the Potency entry in test [1] and in test [2] was “inactive” throughout. The Potency in test [3] is 0.187 µM (active); in test [4], 0.372 µM (active); in test [5], 0.469 µM (active); in test [6], 0.0935 µM (active); in test [7], 2.96 µM (active).

For `Nc1cc(C(F)(F)F)c(-c2cc(N3CCOCC3)nc(N3CCOCC3)n2)cn1`, the Potency entry in [1] and in [2] was “inactive” throughout. For the same molecule, the Potency was 0.372 µM (active) in test [3]; 1.05 µM (active) in [4]; 0.59 µM (active) in test [5]; 0.264 µM (active) in test [6]; 1.48 µM (active) in test [8]; 0.833 µM (active) in test [9].

Turning to `CC(=O)OCCN1C(=O)c2c(C)nc3ccc(S(=O)(=O)N4CCOCC4)cc3c2C1=O`, the Potency result in test [1], in [2], in [3], in [4], in test [5] and in [6] was “inactive” throughout. Further, the Potency entry in test [8] and in test [7] was “inactive” each time.

On to `COc1cc2c(Oc3ccc4[nH]c(C)cc4c3F)ncnc2cc1OCCCN1CCCC1`, for which the Potency result in [1] and in test [2] was “inactive” throughout. For the same molecule, the Potency in test [3] was 23.5 µM (active); in test [4] it was 23.5 µM (active); in test [5], 23.5 µM (active); in test [6], 16.6 µM (active); in [7], 2.35 µM (active).

In the case of `CC1=C(CO)C(=O)O[C@@H]([C@@H](C)[C@H]2CC[C@H]3[C@@H]4C[C@H]5O[C@]56[C@@H](O)C=CC(=O)[C@]6(C)[C@@H]4CC[C@]23C)C1`, the Potency in [1] was 9.35 µM (active); in test [3], 0.526 µM (active); in test [4], 0.526 µM (active); in test [5] it was 0.264 µM (active); in test [6], 0.209 µM (active); in [8] it was 0.935 µM (active). Moreover, the figures for the Potency in test [7] and in test [9] were 5.26 µM (active) and 1.05 µM (active), respectively. Also, the Potency result in [2] was “inactive”.

For the molecule `CN(C)CCCN=c1c2ccccc2n(C)c2[nH]c(=O)n(C)c(=O)c12`, the Potency result in [1], in [2] and in test [8] was “inactive” throughout. The Potency in [3] was 2.64 µM (active); in [4], 10.5 µM (active); in [5], 1.18 µM (active); in test [6] it was 2.96 µM (active); in test [7], 20.9 µM (active).

Consider `Cc1cn2c(-c3cn[nH]c3)cnc2c(Nc2ccc(C(=O)N3CCNCC3)cc2F)n1`, for which the Potency entry in [1] and in [2] was “inactive” in each case. In addition, the Potency in test [3] is 16.6 µM (active); in test [4], 18.7 µM (active); in test [5], 16.6 µM (active); in test [6] it was 13.2 µM (active); in test [7] it was 20.9 µM (active).

For the molecule `CC(C)[C@H](C(=O)Nc1ccc(C(=O)NO)cc1)c1ccccc1`, the Potency entry in test [1] and in test [2] was “inactive” each time. Besides, the Potency in test [3] was 0.833 µM (active); in test [4] it was 0.662 µM (active); in [5] it was 0.526 µM (active); in [6], 0.526 µM (active); in test [7], 3.72 µM (active).

Take `CCCCN1CCC(CNC(=O)c2c3n(c4ccccc24)CCCO3)CC1`: the Potency result in test [1], in [2] and in test [7] was “inactive” in each case. For the same molecule, the Potency in [3] was 8.33 µM (active); in test [4], 9.35 µM (active); in [5], 14.8 µM (active); in [6] it was 13.2 µM (active).

On to `CCCCCN(CCC12CC3CC(CC(C3)C1)C2)C(=O)NCCCc1ccncc1`, for which the Potency entry in test [1], in test [2] and in test [7] was “inactive” throughout. The Potency in test [3] is 16.6 µM (active); in test [4] it was 18.7 µM (active); in test [5] it was 18.7 µM (active); in [6], 14.8 µM (active).

On to `c1ccc2c(CCNc3ccc(Nc4ccncc4)cc3)c[nH]c2c1`, for which the Potency result in test [1], in test [2] and in test [8] was “inactive” throughout. Further, the Potency in test [3] was 16.6 µM (active); in test [4], 14.8 µM (active); in [5], 5.26 µM (active); in [6] it was 5.26 µM (active); in test [7], 18.7 µM (active).

Take `O=C(C=Cc1cccnc1)NCCCCC1CCN(C(=O)c2ccccc2)CC1`: the Potency result in [1], in [2], in test [8] and in test [7] was “inactive” in each case. Moreover, the Potency in [3] is 0.0042 µM (active); in test [4], 0.0042 µM (active); in [5], 0.0074 µM (active); in [6] it was 0.0042 µM (active).

Values taken from PubChem BioAssay (NCATS).
